The source of these data is PubChem BioAssay (EPA / NIEHS).

In assay [1] the target is Paired box protein Pax-6 (Homo sapiens) (UniProt P26367). In words: ATG_Pax6_CIS: Attagene CIS-FACTORIAL HepG2 Assay for human Paired Box 6 (PAX6) (AID 2282956). To be noted: HepG2 CIS-FACTORIAL PAX6 reporter transcription, RNA readout; actives raise or lower the signal. In outline:
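Multiplexed cis-reporter HepG2 system; 24 h treatment; reporter mRNA read by RT-PCR/CE fluorescence; bidirectional fit vs DMSO.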

Assay [2] is described as follows: ATG_PXRE_CIS: Attagene CIS-FACTORIAL HepG2 Assay for human Pregnane X Receptor Element (PXRE) (AID 2282957). To be noted: HepG2 Attagene CIS-FACTORIAL PXRE reporter, mRNA; actives raise or lower the signal. In outline: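 HepG2 cells transiently transfected with cis-regulated multiple reporter transcription units; endogenous factor activity measured as reporter mRNA 24 h after dosing. RT-PCR, fluorescent primer extension, HpaI digestion, capillary electrophoresis; bidirectional fit versus DMSO baseline.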

A short description of assay [3]: ATG_PPRE_CIS: Attagene CIS-FACTORIAL HepG2 Assay for human Peroxisome Proliferator-activated Response Element (PPRE) (AID 2282958). The settings on record: HepG2 PPRE cis-element reporter, Attagene transcription factor profiling; actives raise or lower the signal. In outline:
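In this cell-based multiplex, a PPRE cis element drives a reporter sequence in transiently transfected HepG2 cells. Following 24 h treatment, labeled cDNA amplicons are sized and quantified by capillary electrophoresis, with DMSO defining baseline.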

The nature of assay [4]: ATG_RORE_CIS: Attagene CIS-FACTORIAL HepG2 Assay for human RAR-related Orphan Receptor Element (RORE) (AID 2282959). To be noted: HepG2 Attagene cis-factorial RORE reporter, mRNA; actives raise or lower the signal. Summed up:
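Endogenous factor activity at a cis response element is read as reporter transcript levels in HepG2 cells, 24 h post-dose. Transcripts are quantified by RT-PCR with capillary electrophoresis, and data fitted in both directions against DMSO.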

A short description of assay [5]: ATG_Sox_CIS: Attagene CIS-FACTORIAL HepG2 Assay for human SRY-box transcription factor (SOX) (AID 2282960). To be noted: HepG2 Attagene cis-factorial SOX reporter, mRNA; actives raise or lower the signal. In outline:
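Measures mRNA induction of a SOX1-associated reporter in HepG2 after 24 h dosing. Fluorescently labelled RT-PCR fragments are separated by capillary electrophoresis, and gain or loss relative to DMSO control is fitted.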

Assay [6] addresses Transcription factor Sp1 (Homo sapiens) (UniProt P08047). As to the kind of experiment: ATG_Sp1_CIS: Attagene CIS-FACTORIAL HepG2 Assay for human Specificity Protein 1 (Sp1) (AID 2282961). The settings on record: HepG2 Sp1 cis-reporter transcription, actives raise or lower the signal. Summed up: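 Cells: HepG2, transiently transfected with cis-regulated multiplexed reporters. Exposure: 24 h. Detection: reporter transcripts amplified, fluorescently labeled, restriction-digested and sized by capillary electrophoresis. Analysis: bidirectional fit relative to DMSO.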

Assay [7] in a line: ATG_SREBP_CIS: Attagene CIS-FACTORIAL HepG2 Assay for human Sterol Regulatory Element Binding (SREBP) (AID 2282962). To be noted: HepG2 Attagene cis-factorial SREBP reporter, mRNA; actives raise or lower the signal. In outline: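 mRNA induction of transfected cis-promoter reporters in HepG2 cells, 24 h post-dose. Detection: RT-PCR with 6-FAM-labelled products, HpaI digest, capillary electrophoresis. DMSO served as negative control and baseline.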

Assay [8] concerns the target Signal transducer and activator of transcription 3 (Homo sapiens) (UniProt P40763). As to the kind of experiment: ATG_STAT3_CIS: Attagene CIS-FACTORIAL HepG2 Assay for human Signal Transducer and Activator of Transcription 3 (STAT3) (AID 2282963). To be noted: HepG2, Attagene cis-factorial STAT3 reporter transcription; actives raise or lower the signal. Summed up: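 Endogenous STAT3-responsive cis-element activity was read in transiently transfected HepG2 cells after 24 h treatment. Reporter transcripts were quantified via RT-PCR and capillary electrophoresis, with DMSO as negative control and bidirectional curve fitting.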

The nature of assay [9]: ATG_TA_CIS: Attagene CIS-FACTORIAL HepG2 Assay for human TA Basal Promoter (AID 2282964). To be noted: HepG2 Attagene CIS-factorial TA basal promoter reporter; actives raise or lower the signal. In outline: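 Steps: transfect HepG2 with MRTUs; dose 24 h; isolate RNA, DNase-treat, reverse-transcribe; PCR and FAM-label reporter cDNA; digest with HpaI 2h at 37 C; run capillary electrophoresis. Activity fitted both directions against DMSO.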

Assay [10] in a line: ATG_TCF_b_cat_CIS: Attagene CIS-FACTORIAL HepG2 Assay for human T-Cell-Factor with beta-catenin (TCF/b-cat) (AID 2282965). To be noted: HepG2 TCF/beta-catenin cis-reporter transcription, actives raise or lower the signal. Summed up: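 Endogenous TCF/LEF activity read as reporter transcript level via RT-PCR and capillary electrophoresis fluorescence in transfected HepG2, 24 h exposure; gain or loss of signal fitted against DMSO controls.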

Assay [11] in a line: ATG_TAL_CIS: Attagene CIS-FACTORIAL HepG2 Assay for human TAL Basal Promoter (AID 2282966).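 Further: background control endpoint measuring basal TAL promoter reporter mRNA not a specific factor.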 To be noted: HepG2 Attagene cis-factorial TAL promoter reporter; actives raise or lower the signal. In outline: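 HepG2 cells were transiently transfected with promoter-driven multiplexed reporter units and dosed for 24 h. Reporter mRNA was measured by RT-PCR with capillary electrophoresis fluorescence; bidirectional fits used DMSO as baseline, serving as a background control.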

A short description of assay [12]: ATG_TGFb_CIS: Attagene CIS-FACTORIAL HepG2 Assay for human Transforming Growth Factor (TGF) (AID 2282967). The settings on record: HepG2 Attagene CIS TGFb reporter, mRNA transcription; actives raise or lower the signal. In outline: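 Cells were dosed for 24 hours, after which total RNA was reverse-transcribed and reporter sequences amplified, labeled and sized by capillary electrophoresis. Activity was fitted in both directions against DMSO.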

A short description of assay [13]: ATG_VDRE_CIS: Attagene CIS-FACTORIAL HepG2 Assay for human Vitamin D Receptor Element (VDRE) (AID 2282968). To be noted: HepG2 VDRE cis-reporter transcription, actives raise or lower the signal. Summed up:
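Reporter mRNA induction, quantified by capillary electrophoresis of fluorescently labelled RT-PCR products, was read 24 h after dosing HepG2 cells carrying transiently transfected cis-regulated reporter units; gain or loss relative to DMSO.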

Assay [14] deals with Steroid hormone receptor ERR1 (Homo sapiens) (UniProt P11474). In words: ATG_ERRa_TRANS: Attagene TRANS-FACTORIAL HepG2 Assay for human Estrogen-Related Receptor alpha (ERRa) (AID 2282971; active means hit-call score of the fitted dose curve at least 0.9, where 1 is the maximum). The settings on record: HepG2 Attagene TRANS reporter, ERRa transactivation. Summed up: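 HepG2 cells transiently transfected with multiplexed GAL4-UAS reporter units reading chimeric ERRa-Gal4 activity; 24 h compound exposure. Reporter mRNA measured by RT-PCR, 6-FAM labelling, HpaI digest and capillary electrophoresis; gain of signal fitted versus DMSO baseline.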
Sequence of Steroid hormone receptor ERR1 (Homo sapiens) (P11474 whole entry, looked up, the tested form may be a part): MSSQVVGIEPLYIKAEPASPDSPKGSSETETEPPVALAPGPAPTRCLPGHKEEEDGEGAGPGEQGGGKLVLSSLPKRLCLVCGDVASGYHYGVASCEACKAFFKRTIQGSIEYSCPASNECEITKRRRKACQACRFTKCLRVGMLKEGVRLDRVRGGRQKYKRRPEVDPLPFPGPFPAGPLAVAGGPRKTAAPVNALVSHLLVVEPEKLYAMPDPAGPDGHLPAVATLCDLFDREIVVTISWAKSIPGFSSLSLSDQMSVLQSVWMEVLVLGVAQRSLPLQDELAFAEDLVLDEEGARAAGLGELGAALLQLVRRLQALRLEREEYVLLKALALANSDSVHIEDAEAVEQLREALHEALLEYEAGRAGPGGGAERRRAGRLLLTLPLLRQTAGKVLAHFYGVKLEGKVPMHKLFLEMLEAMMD

The target of assay [15] is X-box-binding protein 1 (Homo sapiens) (UniProt P17861). In words: ATG_Xbp1_CIS: Attagene CIS-FACTORIAL HepG2 Assay for human X-box Binding Protein 1 (XBP1) (AID 2282972). The settings on record: HepG2 XBP1 cis-element reporter, Attagene multiplex; actives raise or lower the signal. In outline: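 Fluorescence-labelled cDNA fragments from reporter transcripts, separated by capillary electrophoresis, give the signal. Source: HepG2 cells transfected with promoter-driven reporter units, harvested 24 h post-dose. DMSO served as reference for bidirectional curve fitting.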
Sequence of X-box-binding protein 1 (Homo sapiens) (P17861 whole entry, looked up, the tested form may be a part): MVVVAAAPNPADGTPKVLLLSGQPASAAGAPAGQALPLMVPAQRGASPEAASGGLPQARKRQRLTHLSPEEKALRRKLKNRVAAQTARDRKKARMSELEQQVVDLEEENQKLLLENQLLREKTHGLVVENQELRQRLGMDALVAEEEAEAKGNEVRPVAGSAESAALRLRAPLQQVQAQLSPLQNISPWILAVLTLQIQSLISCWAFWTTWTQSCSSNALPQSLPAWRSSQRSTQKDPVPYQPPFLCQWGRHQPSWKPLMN

Assay [16] in a line: ATG_M_19_TRANS: Attagene TRANS-FACTORIAL HepG2 Assay for M19 Transcription Factor (Internal Marker) (AID 2282974; active means hit-call score of the fitted dose curve at least 0.9, where 1 is the maximum). To be noted: HepG2 Attagene TRANS-FACTORIAL M19 internal marker reporter. In outline:
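Reporter mRNA induction was measured in transfected HepG2 cells 24 h after dosing. Endpoint fitted upward relative to DMSO and serves as a background control within the multiplexed TRANS panel.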

The nature of assay [17]: ATG_GAL4_TRANS: Attagene TRANS-FACTORIAL HepG2 Assay for GAL4 (Internal Marker) (AID 2282976; active means hit-call score of the fitted dose curve at least 0.9, where 1 is the maximum). The settings on record: HepG2 Attagene TRANS GAL4 internal marker reporter. In outline:
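HepG2 cells transiently transfected with multiplexed GAL4-UAS reporter constructs were dosed for 24 h. Reporter mRNA was measured by RT-PCR, 6-FAM primer extension, HpaI digestion and capillary electrophoresis, and gain of signal was fitted relative to DMSO.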

For assay [18], the target named is Estrogen receptor (Homo sapiens) (UniProt P03372). In words: ATG_ERa_TRANS: Attagene TRANS-FACTORIAL HepG2 Assay for human Estrogen Receptor alpha (ERa) (AID 2282970; active means hit-call score of the fitted dose curve at least 0.9, where 1 is the maximum). To be noted: HepG2 Attagene TRANS ERa GAL4 reporter, mRNA. In outline:
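HepG2 cells transiently transfected with multiplexed GAL4-UAS reporter units; ERa activity read via exogenous chimeric NR-Gal4 protein. After 24 hour compound exposure, reporter mRNA measured by RT-PCR with 6-FAM labelling and capillary electrophoresis; gain-of-signal fitted relative to DMSO.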

Assay [19] has as its target Estrogen-related receptor gamma (Homo sapiens) (UniProt P62508). In words: ATG_ERRg_TRANS: Attagene TRANS-FACTORIAL HepG2 Assay for human Estrogen-Related Receptor gamma (ERRg) (AID 2282977; active means hit-call score of the fitted dose curve at least 0.9, where 1 is the maximum;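 further: hits increase reporter signal over DMSO so potencies reflect activators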). The settings on record: HepG2 Attagene TRANS reporter, ERRg transactivation. In outline: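 Transfect HepG2 with multiple GAL4-UAS reporter transcription units; dose chemicals 24 h; isolate RNA, reverse-transcribe with oligo(dT), PCR-amplify, label with 6-FAM, digest with HpaI; size fragments by capillary electrophoresis. DMSO serves as negative control.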

In assay [20] the target is Nuclear receptor subfamily 1 group I member 3 (Homo sapiens) (UniProt Q14994). As to the kind of experiment: ATG_CAR_TRANS: Attagene TRANS-FACTORIAL HepG2 Assay for human Constitutive Androstane Receptor (CAR) (AID 2282969; active means hit-call score of the fitted dose curve at least 0.9, where 1 is the maximum;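 further: activators raise reporter mRNA above DMSO so AC50 marks induction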). To be noted: HepG2 Attagene TRANS-FACTORIAL CAR reporter. Summed up: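 Readout is reporter mRNA induction, quantified by fluorescent primer extension and capillary electrophoresis after RT-PCR. Cells were HepG2 transiently carrying chimeric NR-Gal4 constructs with GAL4-UAS reporters, treated for 24 h; activity scored upward from DMSO.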
Sequence of Nuclear receptor subfamily 1 group I member 3 (Homo sapiens) (Q14994 whole entry, looked up, the tested form may be a part): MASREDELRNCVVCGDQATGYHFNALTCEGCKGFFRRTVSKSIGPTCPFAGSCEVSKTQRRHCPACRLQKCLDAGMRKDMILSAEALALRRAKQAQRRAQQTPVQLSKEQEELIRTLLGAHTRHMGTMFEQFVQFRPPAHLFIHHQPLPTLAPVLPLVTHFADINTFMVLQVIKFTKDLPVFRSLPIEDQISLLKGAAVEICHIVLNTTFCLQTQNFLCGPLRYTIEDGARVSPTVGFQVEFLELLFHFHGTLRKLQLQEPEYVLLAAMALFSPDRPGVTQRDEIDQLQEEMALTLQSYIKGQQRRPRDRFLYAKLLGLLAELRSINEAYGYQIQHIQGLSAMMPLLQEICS

Structures are written as SMILES. Where “and” joins values, the source holds several entries; their conditions need not be identical. Identical values can stand only once. Records with an inconclusive call do not appear. More than one record can exist for a structure, and the calls need not agree. Calls of active or inactive are those of the source. How the source made its calls, unless noted: active means hit-call score of the fitted dose curve at least 0.9, where 1 is the maximum; inactive means score below 0.9.

Sequence of Transcription factor Sp1 (Homo sapiens) (P08047 whole entry, looked up): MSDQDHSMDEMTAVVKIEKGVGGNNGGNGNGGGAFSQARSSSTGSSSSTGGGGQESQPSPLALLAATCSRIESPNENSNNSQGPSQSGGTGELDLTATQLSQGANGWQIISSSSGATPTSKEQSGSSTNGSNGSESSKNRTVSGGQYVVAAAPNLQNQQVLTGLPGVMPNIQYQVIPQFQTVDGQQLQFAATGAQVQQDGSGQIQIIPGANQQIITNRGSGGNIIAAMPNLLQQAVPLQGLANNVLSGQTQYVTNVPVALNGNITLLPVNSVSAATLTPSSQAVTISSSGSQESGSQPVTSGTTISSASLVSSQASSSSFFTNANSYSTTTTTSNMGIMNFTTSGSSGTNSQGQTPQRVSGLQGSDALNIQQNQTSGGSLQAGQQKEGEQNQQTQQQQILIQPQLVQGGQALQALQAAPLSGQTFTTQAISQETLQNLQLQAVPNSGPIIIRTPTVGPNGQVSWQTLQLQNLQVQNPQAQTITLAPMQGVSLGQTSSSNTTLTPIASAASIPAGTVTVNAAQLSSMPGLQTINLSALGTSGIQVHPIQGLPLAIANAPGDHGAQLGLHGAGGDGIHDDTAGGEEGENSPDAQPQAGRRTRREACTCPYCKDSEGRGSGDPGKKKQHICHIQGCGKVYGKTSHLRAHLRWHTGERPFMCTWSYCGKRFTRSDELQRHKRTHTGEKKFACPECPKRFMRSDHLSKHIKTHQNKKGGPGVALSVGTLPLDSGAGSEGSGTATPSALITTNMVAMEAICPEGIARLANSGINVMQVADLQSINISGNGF
Sequence of Paired box protein Pax-6 (Homo sapiens) (P26367 whole entry, looked up): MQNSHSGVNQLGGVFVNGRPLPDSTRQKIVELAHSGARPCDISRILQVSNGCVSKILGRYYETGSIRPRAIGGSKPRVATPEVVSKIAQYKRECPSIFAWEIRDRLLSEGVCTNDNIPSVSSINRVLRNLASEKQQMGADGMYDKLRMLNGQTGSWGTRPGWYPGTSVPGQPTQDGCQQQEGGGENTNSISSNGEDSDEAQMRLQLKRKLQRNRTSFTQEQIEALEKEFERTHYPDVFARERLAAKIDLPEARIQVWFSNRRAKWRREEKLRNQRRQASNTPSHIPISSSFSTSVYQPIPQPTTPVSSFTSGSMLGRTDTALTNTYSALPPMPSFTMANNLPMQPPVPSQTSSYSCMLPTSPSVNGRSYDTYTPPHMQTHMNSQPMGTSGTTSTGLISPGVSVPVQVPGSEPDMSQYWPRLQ
Sequence of Signal transducer and activator of transcription 3 (Homo sapiens) (P40763 whole entry, looked up): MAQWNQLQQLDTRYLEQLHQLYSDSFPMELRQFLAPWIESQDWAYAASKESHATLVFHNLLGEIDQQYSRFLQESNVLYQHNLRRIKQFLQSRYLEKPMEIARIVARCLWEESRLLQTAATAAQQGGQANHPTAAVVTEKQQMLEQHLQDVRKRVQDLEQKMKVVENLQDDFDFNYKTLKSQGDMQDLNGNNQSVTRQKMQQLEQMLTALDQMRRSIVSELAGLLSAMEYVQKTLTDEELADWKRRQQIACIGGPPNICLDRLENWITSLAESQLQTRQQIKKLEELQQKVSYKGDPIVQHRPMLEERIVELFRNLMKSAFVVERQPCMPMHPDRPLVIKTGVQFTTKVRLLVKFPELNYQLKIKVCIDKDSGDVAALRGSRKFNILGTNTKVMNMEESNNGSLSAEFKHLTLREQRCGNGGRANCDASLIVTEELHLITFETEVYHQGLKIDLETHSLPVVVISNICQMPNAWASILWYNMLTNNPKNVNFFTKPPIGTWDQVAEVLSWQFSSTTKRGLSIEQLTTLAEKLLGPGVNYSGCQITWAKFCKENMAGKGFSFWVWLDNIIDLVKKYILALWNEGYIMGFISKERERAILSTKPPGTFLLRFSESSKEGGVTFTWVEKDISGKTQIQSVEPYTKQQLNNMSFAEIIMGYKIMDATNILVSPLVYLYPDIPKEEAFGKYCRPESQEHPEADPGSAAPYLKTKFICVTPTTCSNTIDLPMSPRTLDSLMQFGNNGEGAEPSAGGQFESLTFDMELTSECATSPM
Sequence of Estrogen receptor (Homo sapiens) (P03372 whole entry, looked up, the tested form may be a part): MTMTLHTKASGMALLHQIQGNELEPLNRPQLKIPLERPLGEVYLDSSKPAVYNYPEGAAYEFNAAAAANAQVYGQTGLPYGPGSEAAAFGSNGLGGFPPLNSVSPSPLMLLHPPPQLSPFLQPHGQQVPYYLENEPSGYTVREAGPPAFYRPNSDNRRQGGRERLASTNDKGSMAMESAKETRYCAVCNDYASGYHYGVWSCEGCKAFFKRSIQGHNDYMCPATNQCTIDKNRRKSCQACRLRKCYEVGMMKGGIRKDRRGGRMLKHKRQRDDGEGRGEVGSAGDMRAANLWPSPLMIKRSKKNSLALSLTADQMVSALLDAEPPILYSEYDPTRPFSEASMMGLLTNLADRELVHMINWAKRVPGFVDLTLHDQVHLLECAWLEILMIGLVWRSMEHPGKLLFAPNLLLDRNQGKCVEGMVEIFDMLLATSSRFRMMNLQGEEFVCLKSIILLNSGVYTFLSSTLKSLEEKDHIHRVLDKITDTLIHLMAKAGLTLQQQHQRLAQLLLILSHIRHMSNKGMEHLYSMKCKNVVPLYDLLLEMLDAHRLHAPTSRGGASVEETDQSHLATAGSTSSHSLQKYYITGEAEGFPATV
Sequence of Estrogen-related receptor gamma (Homo sapiens) (P62508 whole entry, looked up, the tested form may be a part): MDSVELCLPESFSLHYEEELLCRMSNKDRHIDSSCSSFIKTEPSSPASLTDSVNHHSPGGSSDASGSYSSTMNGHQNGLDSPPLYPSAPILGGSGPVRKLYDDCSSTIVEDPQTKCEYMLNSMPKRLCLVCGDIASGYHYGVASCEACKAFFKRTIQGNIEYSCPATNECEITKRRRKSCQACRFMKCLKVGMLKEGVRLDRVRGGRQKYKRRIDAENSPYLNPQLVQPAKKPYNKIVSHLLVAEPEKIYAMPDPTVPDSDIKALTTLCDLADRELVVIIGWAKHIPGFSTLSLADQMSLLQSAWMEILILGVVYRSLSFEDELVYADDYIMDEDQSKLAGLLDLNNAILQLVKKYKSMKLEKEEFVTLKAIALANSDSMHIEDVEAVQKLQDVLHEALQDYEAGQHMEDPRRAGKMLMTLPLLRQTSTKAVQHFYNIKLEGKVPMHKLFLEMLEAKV

Regarding `CO[C@H]1/C=C/O[C@@]2(C)Oc3c(C)c(O)c4c(O)c(c(/C=N/N5CCN(C)CC5)c(O)c4c3C2=O)NC(=O)/C(C)=C\C=C\[C@H](C)[C@H](O)[C@@H](C)[C@@H](O)[C@@H](C)[C@H](OC(C)=O)[C@@H]1C`, the result in assay [1], in assay [3], in assay [4], in assay [5], in assay [6] and in [7] was inactive. For the same compound, the outcome in assay [8], in assay [9], in assay [10], in [11], in [12] and in [13] was inactive. Further, the compound was classed as inactive in assay [14], in assay [15], in assay [16] and in [17]. Also, the AC50 (as a rule, the concentration giving half of the maximal activity seen) in assay [2] was 461 nM (active) and 369 nM (active); in assay [13], 1380 nM (active).
On to `CC[C@H](NC(=O)c1cc(F)ccc1NS(=O)(=O)c1cccc2cccnc12)c1ccccc1`, for which the outcome in assay [1], in [3], in [4], in assay [5], in assay [6] and in [8] was inactive. Besides, the call in assay [9], in [10], in [11], in assay [12], in assay [18] and in [14] was inactive. In addition, the result in assay [16], in assay [17] and in assay [19] was inactive. Besides, the AC50 in assay [2] is 14.4 nM (active); in assay [7] it was 27100 nM (active); in [13], 209 nM (active).
Take `c1ccc2n[nH]nc2c1`: the outcome in [1], in [2], in assay [3], in assay [4], in assay [5] and in assay [6] was inactive. Also, the call in assay [7], in assay [8], in assay [9], in [10], in assay [11] and in assay [12] was inactive. The result in assay [20], in assay [15], in assay [16] and in [17] was inactive.
